From PubChem BioAssay (EPA / NIEHS)
Records with an inconclusive call do not appear. Activity calls are given as the source filed them. How the source made its calls, unless noted: active means hit-call score of the fitted dose curve at least 0.9, where 1 is the maximum; inconclusive means response in the unintended direction; inactive means score below 0.9.

Experiments:
[1] = Tanguay_ZF_120hpf_OTIC_legacy: (Legacy) Oregon State University Tanguay Lab 120 Hour Post-fertilization zebrafish Assay for Otic Vesicle Malformation (AID 2283639)
Outline: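 Brightfield scoring at 120 hpf, binary present/absent; DMSO negative control, 5uM trimethyltin chloride positive control. Static exposure at 28C, final DMSO 0.64% (vol/vol). Dead embryos not scored for malformation.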

[2] = Tanguay_ZF_120hpf_PE_legacy: (Legacy) Oregon State University Tanguay Lab 120 Hour Post-fertilization zebrafish Assay for Pericardial Edema (AID 2283640);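 on AC50: potency for increased incidence of pericardial edema versus DMSO baseline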
Outline: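 Scoring was binary, by brightfield microscopy at 120 hpf, and skipped where mortality occurred. Wild-type embryos were kept under sealed, foil-covered static exposure at 28C in 0.64% (vol/vol) DMSO.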

[3] = Tanguay_ZF_120hpf_BRAI_legacy: (Legacy) Oregon State University Tanguay Lab 120 Hour Post-fertilization zebrafish Assay for Brain Malformation (AID 2283641)
Outline: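 Binary brightfield scoring of brain malformation at 120 hpf in Tropical 5D larvae held under static exposure at 28C (0.64% v/v DMSO), non-mortality endpoints skipped if dead. Positive control: 5uM trimethyltin chloride; fit versus DMSO.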

[4] = Tanguay_ZF_120hpf_SOMI_legacy: (Legacy) Oregon State University Tanguay Lab 120 Hour Post-fertilization zebrafish Assay for Somite Malformation (AID 2283647)
Outline: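 Binary somite-defect scoring at 120 hpf, omitted for embryos that died, in wild-type (Tropical 5D) zebrafish with chorion removed by pronase at 4 hpf; static exposure began 6 hpf, single embryos per well, 28C, 0.64% DMSO; fitted positive versus DMSO.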

[5] = Tanguay_ZF_120hpf_CFIN_legacy: (Legacy) Oregon State University Tanguay Lab 120 Hour Post-fertilization zebrafish Assay for Caudal Fin Malformation (AID 2283649)
Outline: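 Binary brightfield scoring of caudal fin defects at 120 hpf after static, light-shielded exposure at 28C from 6 hpf. Tropical 5D embryos, chorion removed with pronase at 4 hpf, final DMSO 0.64%.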

[6] = Tanguay_ZF_120hpf_PIG_legacy: (Legacy) Oregon State University Tanguay Lab 120 Hour Post-fertilization zebrafish Assay for Pigmentation Malformation (AID 2283650)
Outline: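 Endpoint is incidence of abnormal pigmentation at 120 hpf in dechorionated 5D zebrafish exposed singly from 6 hpf at 28C, DMSO vehicle at 0.64%. Embryos dying by 24 or 120 hpf are excluded from scoring.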

[7] = Tanguay_ZF_120hpf_CIRC_legacy: (Legacy) Oregon State University Tanguay Lab 120 Hour Post-fertilization zebrafish Assay for Circulatory Malformation (AID 2283651)
Outline: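 Static exposure, 6–120 hpf, 28C, sealed and dark; one dechorionated 5D embryo/well; DMSO 0.64% v/v final. Binary circulation endpoint by brightfield; dead embryos not scored.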

[8] = Tanguay_ZF_120hpf_SWIM_legacy: (Legacy) Oregon State University Tanguay Lab 120 Hour Post-fertilization zebrafish Assay for Swim Bladder Malformation (AID 2283654);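 further: swim bladder malformation in each larva scored yes or no under brightfield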
Outline: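 Static waterborne exposure of single dechorionated Tropical 5D zebrafish embryos, 6–120 hpf, 28C, 0.64% DMSO final. Read-out: swim bladder malformation, present/absent, relative to DMSO negative control; trimethyltin chloride 5uM served as positive control.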

[9] = Tanguay_ZF_120hpf_TRUN_legacy: (Legacy) Oregon State University Tanguay Lab 120 Hour Post-fertilization zebrafish Assay for Truncated Body (AID 2283655)
Outline: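 Binary presence/absence of truncated body is recorded at 120 hpf by brightfield, with non-mortality endpoints skipped after death. Exposure is static from 6 hpf in sealed dark plates at 28C, using dechorionated wild-type zebrafish, 0.64% DMSO.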

[10] = test system: Thyroperoxidase (TPO), gene 54314; experiment: CCTE_Simmons_AUR_rTPO: CCTE's Amplex UltraRed Assay for Thyroperoxidase (TPO) Inhibition, Simmons Lab (AID 2283662);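 on AC50: potency for loss of signal meaning inhibition of peroxidase activity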
Outline: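 Endpoint is decreased Amplex UltraRed fluorescence after a 30-min, 37C reaction of rat thyroid microsomes with 300 uM H2O2. Eight test concentrations (5 nM–87.5 uM final) in 0.5% DMSO, three biological replicates each.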

[11] = Tanguay_ZF_120hpf_PFIN_legacy: (Legacy) Oregon State University Tanguay Lab 120 Hour Post-fertilization zebrafish Assay for Pectoral Fin Malformation (AID 2283648);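 further: each larva judged yes or no for fin defect by brightfield with dead larvae skipped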
Outline: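 Scoring of pectoral fin malformation was binary, made at 120 hpf on larvae exposed statically from 6 hpf after enzymatic chorion removal. Activity was fitted upward relative to DMSO controls at 0.64% (vol/vol).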

[12] = Tanguay_ZF_120hpf_NC_legacy: (Legacy) Oregon State University Tanguay Lab 120 Hour Post-fertilization zebrafish Assay for Notochord and Tail Malformation (AID 2283656)
Outline: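 Binary notochord-distortion calls, made by brightfield inspection, form the read-out; activity is fitted in the positive direction against DMSO. Exposure ran statically from 6 to 120 hpf at 28C with 0.64% DMSO.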

[13] = read-out: solute carrier (SLC22A6), SLC22A6 (gene 9356); experiment: LTEA_HepaRG_SLC22A6: Life Technologies and Expression Analysis (LTEA) Assay for solute carrier (SLC22A6) using HepaRG (AID 2283653; active means hit-call score of the fitted dose curve at least 0.9, where 1 is the maximum; inactive means score below 0.9); conditions: mRNA level, 48 h; actives raise or lower the signal
Outline: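 SLC22A6 transcript was measured by TaqMan qRT-PCR, normalized to three housekeeping genes, after 48 h duplicate exposure of HepaRG cells (100 uM top, half-log steps, 0.5% DMSO); bidirectional fit against vehicle.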

[14] = read-out: solute carrier (SLC10A1), SLC10A1 (gene 6554); experiment: LTEA_HepaRG_SLC10A1: Life Technologies and Expression Analysis (LTEA) Assay for solute carrier (SLC10A1) using HepaRG (AID 2283657; active means hit-call score of the fitted dose curve at least 0.9, where 1 is the maximum; inactive means score below 0.9); conditions: mRNA level, 48 h; actives raise or lower the signal
Outline: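 Cryopreserved HepaRG cells are thawed, plated and cultured 48 h; medium is then switched to serum-free induction medium and chemicals added (8 points, max 100 uM, 0.5% DMSO). After 48 h, RNA is isolated and SLC10A1 quantified by qRT-PCR.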

[15] = read-out: matrix metalloproteinase-1 (MMP1), MMP1 (gene 4312); experiment: LTEA_HepaRG_MMP1: Life Technologies and Expression Analysis (LTEA) Assay for matrix metalloproteinase-1 (MMP1) using HepaRG (AID 2283658; active means hit-call score of the fitted dose curve at least 0.9, where 1 is the maximum; inactive means score below 0.9); conditions: mRNA level, 48 h; actives raise or lower the signal
Outline: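 qRT-PCR (TaqMan, Fluidigm arrays) of MMP1 transcript, normalized against three housekeeping genes and fitted in both directions relative to 0.5% DMSO vehicle. Human HepaRG cultures received duplicate 48 h exposures across 8 points, highest 100 uM with half-log steps.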

[16] = read-out: ABC Transporter (ABCB1), ABCB1 (gene 5243); experiment: CLD_ABCB1_6hr: CellzDirect (CLD) Gene Expression Assay for ABC Transporter (ABCB1) at 6 hours (AID 2283659);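 further: hits raise ABCB1 transcript above the DMSO vehicle baseline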
Outline: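 ABCB1 transcript measured by quantitative nuclease protection assay, chemiluminescent read-out, 6 h after dosing human hepatocyte cultures (0.2% DMSO vehicle, daily redosing). Activity fitted as increase over DMSO baseline; cytotoxicity flagged by phase-contrast morphology.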

[17] = read-out: Broad substrate specificity ATP-binding cassette transporter ABCG2 (Homo sapiens) (UniProt Q9UNQ0); experiment: CLD_ABCG2_6hr: CellzDirect (CLD) Gene Expression Assay for ABC Transporter (ABCG2) at 6 hours (AID 2283660)
Outline: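 ABCG2 mRNA induction measured by qNPA chemiluminescence in human primary hepatocyte cultures, 6 h post-dose. Chemicals tested at several concentrations against a 0.2% DMSO vehicle; positive-direction fit relative to DMSO.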

[18] = read-out: xenobiotic metabolism (CYP1A1), CYP1A1 (gene 1543); experiment: CLD_CYP1A1_6hr: CellzDirect (CLD) Gene Expression Assay for xenobiotic metabolism (CYP1A1) at 6 hours (AID 2283661);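 on AC50: potency for transcript induction above DMSO vehicle baseline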
Outline: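 Read-out 6 h post-dose: qNPA chemiluminescent quantitation of transcript induction against 0.2% DMSO. Cells were cultured primary human hepatocytes from two separate donor preparations; phase-contrast morphology annotated apparent cytotoxicity.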

[19] = read-out: xenobiotic metabolism (CYP2C9), CYP2C9 (gene 1559); experiment: CLD_CYP2C9_6hr: CellzDirect (CLD) Gene Expression Assay for xenobiotic metabolism (CYP2C9) at 6 hours (AID 2283664)
Outline: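 Readout is qNPA chemiluminescence of CYP2C9 mRNA, taken 6 h after dosing of cultured human liver primary cells at several concentrations. Activity is the increase over 0.2% DMSO baseline. Morphology-based cytotoxicity flagged yes/no.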

[20] = read-out: xenobiotic metabolism (CYP1A2), CYP1A2 (gene 1544); experiment: CLD_CYP1A2_6hr: CellzDirect (CLD) Gene Expression Assay for xenobiotic metabolism (CYP1A2) at 6 hours (AID 2283663);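 further: potency is for induction meaning a rise in mRNA above DMSO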
Outline: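 mRNA levels quantified by quantitative nuclease protection assay with chemiluminescence, 6 h after dosing human primary hepatocyte cultures (two donors) across several concentrations, vehicle 0.2% DMSO. Induction fitted upward versus DMSO; phase-contrast cytotoxicity annotated.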

Measured: AC50

Sequence of Broad substrate specificity ATP-binding cassette transporter ABCG2 (Homo sapiens) (Q9UNQ0 whole entry, looked up): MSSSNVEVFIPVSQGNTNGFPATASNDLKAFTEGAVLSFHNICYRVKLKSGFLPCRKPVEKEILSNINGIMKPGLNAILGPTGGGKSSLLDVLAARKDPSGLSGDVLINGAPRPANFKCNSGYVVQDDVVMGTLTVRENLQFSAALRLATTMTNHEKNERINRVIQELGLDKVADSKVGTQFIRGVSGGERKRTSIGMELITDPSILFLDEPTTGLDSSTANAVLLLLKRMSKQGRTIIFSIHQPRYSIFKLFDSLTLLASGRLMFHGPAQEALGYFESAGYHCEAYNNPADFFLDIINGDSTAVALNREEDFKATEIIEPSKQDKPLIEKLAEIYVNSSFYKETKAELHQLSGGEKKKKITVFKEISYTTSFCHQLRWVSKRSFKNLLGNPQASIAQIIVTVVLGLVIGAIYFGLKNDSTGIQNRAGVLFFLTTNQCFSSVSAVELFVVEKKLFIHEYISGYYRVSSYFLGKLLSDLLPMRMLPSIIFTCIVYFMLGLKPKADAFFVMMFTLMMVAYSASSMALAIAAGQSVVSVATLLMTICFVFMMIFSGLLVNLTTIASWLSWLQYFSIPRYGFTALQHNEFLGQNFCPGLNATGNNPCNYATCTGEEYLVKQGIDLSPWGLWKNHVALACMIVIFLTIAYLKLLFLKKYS

CCCCCCCCOC(=O)c1ccccc1C(=O)OCCCCCCCC
inactive: [1] | [2] | [3] | [4] | [5] | [6] | [7] | [8] | [9]
active: [10] 11.8 µM

C=CC(N)=O
inactive: [1] | [2] | [3] | [4] | [11] | [5] | [6] | [7] | [8]

CCOCCOC(C)=O
inactive: [1] | [2] | [3] | [4] | [11] | [5] | [6] | [7] | [8] | [9] | [12]

Oc1c(Cl)c(Cl)c(Cl)c(Cl)c1Cl
inactive: [1] | [2] | [3] | [4] | [11] | [5] | [6] | [7] | [8] | [9]
active: [10] 8.93 µM

O=C(NC(=O)c1c(F)cccc1F)Nc1cc(Cl)c(OC(F)(F)C(F)F)c(Cl)c1
active: [10] 20.7 µM
inactive: [1] | [2] | [3] | [4] | [11] | [5] | [7] | [9] | [12]

CC1=C2C[C@H]3[C@@H](CC=C4C[C@@H](O)CC[C@@]43C)[C@@H]2CC[C@]12O[C@@H]1C[C@H](C)CN[C@H]1[C@H]2C
inactive: [1] | [3] | [4] | [7] | [13] | [9] | [12] | [14] | [15]
active: [2] 20.2 µM | [5] 16.6 µM | [6] 20 µM

O=NN(c1ccccc1)c1ccccc1
inactive: [1] | [2] | [3] | [4] | [6] | [7] | [8] | [12]

CCOP(=S)(OCC)SCSC(C)(C)C
inactive: [1] | [2] | [3] | [4] | [6] | [7]
active: [10] 8.68 µM

C=CC(=O)NCNC(=O)C=C
inactive: [1] | [2] | [3] | [4] | [11] | [5] | [6] | [7] | [8] | [9]

O=C(O)C(F)(F)C(F)(F)C(F)(F)C(F)(F)C(F)(F)C(F)(F)C(F)(F)C(F)(F)F
inactive: [1] | [2] | [3] | [4] | [5] | [6] | [7] | [8] | [9] | [12] | [10]

Oc1ccc(C(c2ccc(O)cc2)(C(F)(F)F)C(F)(F)F)cc1
inactive: [3] | [7] | [8]
active: [1] 51.7 µM | [2] 37.7 µM | [11] 53.3 µM | [5] 54 µM | [6] 56.9 µM | [9] 53 µM | [10] 21.7 µM

CC(C)C(=O)OCC(C)(C)C(OC(=O)C(C)C)C(C)C (stereo unspecified)
inactive: [1] | [3] | [4] | [5] | [6] | [7] | [8] | [9]
active: [2] 28.8 µM

CCC(C)(CC)c1cc(NC(=O)c2c(OC)cccc2OC)on1
inactive: [1] | [2] | [3] | [4] | [5] | [8] | [9] | [16] | [17] | [18] | [19]

CCNc1nc(NC(C)C)nc(SC)n1
inactive: [1] | [2] | [3] | [4] | [5] | [6] | [7] | [8] | [9] | [16]
active: [18] 1.42 µM | [20] 0.262 µM
